Reference: PubChem BioAssay AID1159580 (chemical genetic matrix, 2015)
Screen size: about 5,500 compounds; about 2,000 (36%) were called active. Another 18% or so got no clear call; they are omitted. Rule as the data show it: active = normalized growth mostly below about 0.91 (no sharp cut-off); inconclusive = no clear call, values can overlap the other calls; inactive = mostly above about 0.92. The list shows a part of the results.

Assay: chemical genetic growth profiling, strain panel (AID 1159580);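 also: tested at 20 µM; growth read once vehicle control cultures reached saturation at 30 °C; 1 = growth at the plate median or of vehicle wells; lower values mean less growth of the strain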
Settings: S. cerevisiae deletion strains, growth OD
[1] = locus YDL101C, strain DUN1, hits give low values
[2] = locus YHR030C, strain SLT2, hits give low values

Measured: normalized growth

Cc1ccc2nc(-c3ccc4c(c3)OCCO4)cn2c1
inactive: locus YAR019C, strain CDC15, hits give low values 0.981 | locus YBL105C, strain PKC1, hits give low values 0.98 | locus YBR135W, strain CKS1, hits give low values 0.984 | locus YBR136W, strain MEC1, hits give low values 0.983 | locus YBR160W, strain CDC28, hits give low values 0.978 | locus YDL017W, strain CDC7, hits give low values 0.985 | locus YDL028C, strain MPS1, hits give low values 0.984 | [1] 0.988 | locus YDL108W, strain KIN28, hits give low values 0.982 | locus YDL132W, strain cdc53, hits give low values 0.982 | locus YDL214C, strain PRR2, hits give low values 0.958 | locus YDR052C, strain DBF4, hits give low values 0.988 | locus YDR054C, strain cdc34, hits give low values 0.97 | locus YDR226W, strain ADK1, hits give low values 0.99 | locus YDR477W, strain SNF1, hits give low values 0.967 | locus YER123W, strain YCK3, hits give low values 0.941 | locus YER133W, strain GLC7, hits give low values 0.966 | locus YFL009W, strain cdc4, hits give low values 0.981 | locus YFL029C, strain CAK1, hits give low values 0.974 | locus YFR003C, strain YPI1, hits give low values 0.983 | locus YFR019W, strain FAB1, hits give low values 0.963 | locus YFR028C, strain CDC14, hits give low values 0.976 | locus YGR040W, strain KSS1, hits give low values 0.953 | locus YGR052W, strain FMP48, hits give low values 1.04 | locus YGR092W, strain DBF2, hits give low values 0.929 | [2] 0.986 | locus YHR079C, strain IRE1, hits give low values 0.966 | locus YHR082C, strain KSP1, hits give low values 1.01 | locus YHR205W, strain SCH9, hits give low values 0.956 | locus YIL147C, strain SLN1, hits give low values 0.983 | locus YJL095W, strain BCK1, hits give low values 0.984 | locus YJL128C, strain PBS2, hits give low values 0.969 | locus YJL157C, strain FAR1, hits give low values 0.944 | locus YJR016C, strain ILV3, hits give low values 0.983 | locus YJR066W, strain TOR1 (second series), hits give low values 0.911 | locus YJR066W, strain TOR1, hits give low values 1 | locus YKL048C, strain ELM1, hits give low values 0.959 | locus YKL067W, strain YNK1, hits give low values 0.967 | locus YKL101W, strain HSL1, hits give low values 0.951 | locus YKL193C, strain SDS22, hits give low values 0.983 | locus YKL203C, strain TOR2, hits give low values 1.01 | locus YLR113W, strain HOG1, hits give low values 0.899 | locus YLR133W, strain CKI1, hits give low values 0.956 | locus YLR403W, strain SFP1, hits give low values 0.947 | locus YML070W, strain DAK1, hits give low values 0.938 | locus YMR001C, strain CDC5, hits give low values 0.987 | locus YMR205C, strain PFK2 (second series), hits give low values 0.97 | locus YMR277W, strain FCP1, hits give low values 0.982 | locus YNL006W, strain LST8, hits give low values 0.989 | locus YNL020C, strain ARK1, hits give low values 0.961 | locus YNL161W, strain CBK1, hits give low values 0.974 | locus YNL183C, strain NPR1, hits give low values 0.996 | locus YNL207W, strain RIO2, hits give low values 0.978 | locus YNL222W, strain SSU72, hits give low values 0.979 | locus YNL307C, strain MCK1 (second series), hits give low values 0.94 | locus YOL078W, strain AVO1, hits give low values 0.98 | locus YOL136C, strain PFK27, hits give low values 0.929 | locus YOR061W, strain CKA2, hits give low values 0.966 | locus YOR119C, strain RIO1, hits give low values 0.997 | locus YOR231W, strain MKK1, hits give low values 0.932 | locus YOR329C, strain SCD5, hits give low values 0.985 | locus YPL031C, strain PHO85, hits give low values 0.958 | locus YPL153C, strain RAD53, hits give low values 0.947 | locus YPL204W, strain HRR25, hits give low values 0.935 | locus YPL209C, strain IPL1, hits give low values 0.978 | locus YPL256C, strain CLN2, hits give low values 0.923 | locus YPR025C, strain CCL1, hits give low values 0.981 | locus YPR106W, strain ISR1, hits give low values 0.973 | locus YPR111W, strain DBF20, hits give low values 0.965 | strain NNK1, hits give low values 0.975 | strain TSCII, hits give low values 0.986

COC(=O)C/C(N)=C(\C#N)C(=O)OC
inactive: locus YAL013W, strain DEP1, hits give low values 1 | locus YBR229C, strain ROT2, hits give low values 0.984 | locus YCL061C, strain MRC1, hits give low values 1.02 | [1] 1.03 | locus YDR150W, strain NUM1, hits give low values 1.01 | locus YEL061C, strain CIN8, hits give low values 0.994 | locus YGR078C, strain PAC10, hits give low values 1.05 | [2] 1.08 | locus YHR087W, strain rtc3, hits give low values 0.944 | locus YJL187C, strain SWE1, hits give low values 1.02 | locus YJR043C, strain POL32, hits give low values 1.02 | locus YJR075W, strain HOC1, hits give low values 1.01 | locus YKL190W, strain CNB1, hits give low values 0.986 | locus YLR039C, strain RIC1, hits give low values 0.993 | locus YLR058C, strain SHM2 (second series), hits give low values 0.983 | locus YLR085C, strain ARP6, hits give low values 0.995 | locus YLR262C, strain YPT6, hits give low values 0.982 | locus YML094W, strain GIM5, hits give low values 0.982 | locus YMR219W, strain ESC1, hits give low values 0.982 | locus YMR263W, strain SAP30, hits give low values 1.02 | locus YNL153C, strain GIM3, hits give low values 1.04 | locus YNL298W, strain CLA4 (second series), hits give low values 0.999 | locus YNL322C, strain KRE1, hits give low values 1.01 | locus YNR030W, strain Alg12, hits give low values 1.03 | locus YPL055C, strain LGE1, hits give low values 0.975 | locus YPL241C, strain CIN2, hits give low values 1.01 | locus YPR135W, strain CTF4, hits give low values 1.08
